From PubChem BioAssay (Tox21)
Several values for one entry are separate records, joined by “and”; a condition that tells them apart may be missing. Equal values may be shown once. Inconclusive results are not listed. Activity calls are given as the source filed them. Unless noted, calls come from the whole dose curve; as a rule, active = well fitted curve in the direction sought with a large enough effect in the repeat runs; inconclusive = weak or mixed curves; inactive = no such curve, though single readings can be large; an effect the other way counts as inactive or inconclusive.

Key:
[1] = qHTS assay for small molecules that induce genotoxicity in human embryonic kidney cells expressing luciferase-tagged ATAD5 (AID 651632); conditions: HEK293T ATAD5-luciferase induction, 16 h; series mostly up to 83.3 µM; note: nearly all actives have a fitted effect of over 15% in size; note: potency is the fitted concentration of half-maximal effect
In short: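 HEK293T cells carrying a luciferase reporter tagged to ATAD5 were exposed to compound or DMSO vehicle for 16 hr at 37C, 5% CO2. Amplite was added, and after 30 min at room temperature luciferase activity was read as a marker of ATAD5 induction.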

[2] = qHTS assay for small molecule agonists of the p53 signaling pathway - cell viability (AID 651633; calls by dose curve; note: nearly all actives have a fitted effect of over 30% in size; note: potency is the fitted concentration of half-maximal effect); conditions: p53RE-bla HCT-116 viability, ATP luminescence, 16 h; series mostly up to 83.3 µM
In short: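 Viability counter-read: CellTiter-Glo luminescence (30 min, room temperature) in the same p53RE-bla plates. These plates had been exposed to compounds for 16 h at 37 C.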

[3] = qHTS assay for small molecules that induce genotoxicity in human embryonic kidney cells expressing luciferase-tagged ATAD5 - cell viability (AID 651634; calls by dose curve; note: nearly all actives have a fitted effect of over 25% in size; note: potency is the fitted concentration of half-maximal effect); conditions: HEK293T ATAD5-luc cells viability, CellTiter-Fluor, 15.5 h; series mostly up to 83.3 µM
In short: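 HEK293T cells expressing luciferase-tagged ATAD5 were exposed to compound or DMSO for 15.5 hr at 37C, 5% CO2. Viability was then read as live-cell protease activity by CellTiter-Fluor fluorescence after 30 min at 37C.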

[4] = qHTS assay for small molecule disruptors of the mitochondrial membrane potential - cell viability (AID 720634; calls by dose curve; note: nearly all actives have a fitted effect of over 20% in size; note: potency is the fitted concentration of half-maximal effect); conditions: HepG2 viability, ATP luminescence (CellTiter-Glo), 1 h; series mostly up to 83.2 µM
In short: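 HepG2 cells seeded overnight at 37 C, then exposed to compound or DMSO for 1 hr at 37 C, 5% CO2. m-MPI dye added, then CellTiter-Glo for 30 min at room temperature; viability read as ATP luminescence.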

[5] = qHTS assay for small molecule disruptors of the mitochondrial membrane potential (AID 720635); conditions: HepG2 mitochondrial membrane potential, Mito-MPS dye ratio; series mostly up to 83.2 µM; note: potency is the fitted concentration of half-maximal effect
In short: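 Mitochondrial membrane potential tracked with Mito-MPS dye, red aggregates (ex 540/em 590 nm) against green monomers (ex 490/em 535 nm). Compound treatment 1 hr at 37C, dye 30 min in HepG2.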

[6] = qHTS assay to test for compound auto fluorescence at 590 nm (red) in HepG2 cells (AID 720674); conditions: HepG2 autofluorescence, red 540/590 nm, 1 h; series mostly up to 46 µM
In short: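 Red autofluorescence (Ex/Em 540/590 nm, Rose Bengal sodium equivalents) was measured in HepG2 cells, 2,000 per well in MEM plus 10% FBS, plated overnight at 37 C. Readings were taken 1 hr after adding 23 nL compound or DMSO, at 37 C and 5% CO2.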

[7] = qHTS assay to test for compound auto fluorescence at 535 nm (green) in HepG2 cells (AID 720675); conditions: green autofluorescence 485/535 nm, 1 h; series mostly up to 46 µM
[8] = qHTS assay to test for compound auto fluorescence at 460 nm (blue) in HEK293 cells (AID 720678); conditions: blue autofluorescence 405/460 nm; series mostly up to 46 µM
In short: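 HEK293, 2,000 cells/well, 10% dialyzed FBS; attach 4-5 hr 37C; pin compound or DMSO; o/n 37C/5% CO2; fluorescence 405/460 nm; triamterene-equivalent units.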

[9] = qHTS assay to test for compound auto fluorescence at 590 nm (red) in HEK293 cells (AID 720679); conditions: red autofluorescence 540/590 nm; series mostly up to 46 µM
In short: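 Intensity at 540nm excitation and 590nm emission is reported as Rose Bengal sodium-equivalent autofluorescence. Measurements followed overnight exposure (37C, 5% CO2) of HEK293 cells, 2,000 per well, to 23 nL compound.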

Measured: Potency

CCN(CC)CCn1c(=O)c(Cc2ccc(OC)cc2)nc2ccccc21
inactive: [1] | [2] | [3] | [4] | [5] | [6] | [7] | [8] | [9]

N#Cc1c(N(CC(=O)O)CC(=O)O)sc(C(=O)O)c1CC(=O)O
inactive: [1] | [2] | [3] | [4] | [5] | [6] | [7] | [8] | [9]

NC(N)=NCc1cccc(I)c1
inactive: [1] | [2] | [3] | [4] | [5] | [6] | [7] | [8] | [9]

CCCn1c(=O)[nH]c(=O)c2[nH]cnc21
inactive: [1] | [2] | [3] | [4] | [5] | [6] | [7] | [9]

Oc1ccc(Cl)c2c1CCC2
inactive: [1] | [2] | [3] | [4] | [6] | [7] | [8] | [9]
active: [5] 24.8 µM

CC12CCC(C1)C(C)(C)C2=O (stereo unspecified)
inactive: [1] | [2] | [3] | [4] | [5] | [6] | [7] | [8] | [9]

CCCCCN=C(N)N/N=C/c1c[nH]c2ccc(OC)cc12
inactive: [1] | [2] | [3] | [4] | [5] | [6] | [8] | [9]

NCC[C@H](O)C(=O)N[C@@H]1C[C@H](N)[C@@H](O[C@H]2O[C@H](CN)CC[C@H]2N)[C@H](O)[C@H]1O[C@H]1O[C@H](CO)[C@@H](O)[C@H](N)[C@H]1O
inactive: [1] | [2] | [3] | [4] | [5] | [6] | [7] | [8] | [9]

CCC(NC(C)C)C(O)c1ccc(O)c(O)c1 (stereo unspecified)
inactive: [1] | [2] | [3] | [4] | [5] | [6] | [7] | [8] | [9]

CCCCC/C=C\C=C\C(=O)OCC
active: [2] 56.8 µM | [5] 71.5 µM
inactive: [1] | [3] | [4] | [6] | [7] | [9]

C=CC[N@@+]12CC[C@@]34c5ccccc5N5/C=C6/[C@H]7C[C@H]8[C@@]9(CC[N@@+]8(CC=C)C/C7=C/CO)c7ccccc7N(/C=C(/[C@@H](C[C@@H]31)/C(=C\CO)C2)[C@H]54)[C@@H]69
inactive: [1] | [2] | [3] | [4] | [5] | [6] | [7] | [8] | [9]

C/C(=C(/CCO)SSCC1CCCO1)N(C=O)Cc1cnc(C)nc1N (stereo unspecified)
inactive: [1] | [2] | [3] | [4] | [5] | [6] | [7] | [8] | [9]

CCCCCCCCCCCCN1CCCC1=O
active: [2] 61.1 µM
inactive: [1] | [3] | [4] | [6] | [7] | [8]

CO/N=C(\C(=O)N[C@@H]1C(=O)N2C(C(=O)O)=C(COC(C)=O)CS[C@H]12)c1csc(N)n1 (stereo in doubt)
inactive: [1] | [2] | [3] | [4] | [5] | [6] | [7] | [9]

NS(=O)(=O)c1cc(Cl)c(Cl)c(S(N)(=O)=O)c1
inactive: [1] | [2] | [3] | [4] | [5] | [6] | [7] | [8] | [9]

CN(C/C=C/c1ccccc1)Cc1cccc2ccccc12
inactive: [1] | [2] | [3] | [4] | [5] | [6] | [7] | [8] | [9]

SC1CCCCC1
inactive: [1] | [2] | [3] | [4] | [6] | [7] | [8] | [9]
active: [5] 50.5 µM

COc1cc2c(cc1OC)[C@@H](Cc1cc(OC)c(OC)c(OC)c1)[N+](C)(CCCOC(=O)CC/C=C/CCC(=O)OCCC[N+]1(C)CCc3cc(OC)c(OC)cc3[C@H]1Cc1cc(OC)c(OC)c(OC)c1)CC2 (stereo partly specified)
inactive: [1] | [2] | [3] | [4] | [5] | [6] | [7] | [8] | [9]

CN(C)CCOc1ccc(/C(=C(/CCCl)c2ccccc2)c2ccccc2)cc1
inactive: [1] | [3] | [4] | [6] | [7] | [8]
active: [2] 57.2 µM

O=C1c2c(O)cccc2[C@H]([C@@H]2O[C@H](CO)[C@@H](O)[C@H](O)[C@H]2O)c2cc(CO)cc(O)c21
inactive: [1] | [2] | [3] | [4] | [5] | [6] | [7] | [8] | [9]

CCc1cn([C@H]2C[C@H](O)[C@@H](CO)O2)c(=O)[nH]c1=O
inactive: [1] | [2] | [3] | [4] | [5] | [6] | [7] | [8] | [9]

CC1(C)CCC(NC(=O)[C@@H](N)CCC(=O)O)CC1
inactive: [1] | [2] | [3] | [4] | [5] | [6] | [7] | [8] | [9]

COc1ccc(/C=C/C(=O)O)cc1
inactive: [1] | [2] | [3] | [4] | [5] | [6] | [7] | [8] | [9]

CO/N=C(\C(=O)N[C@@H]1C(=O)N2C(C(=O)O)=C(CSc3cnns3)CS[C@H]12)c1csc(N)n1
inactive: [1] | [2] | [3] | [4] | [5] | [6] | [7] | [8] | [9]

O=C(CCCN1CCN2CCCC2C1)c1ccc(F)cc1 (stereo unspecified)
inactive: [1] | [2] | [3] | [4] | [5] | [6] | [7] | [8] | [9]

O=C(CCN1CCC(c2ccccc2)C1)c1ccc2c(c1)OCCO2 (stereo unspecified)
inactive: [1] | [3] | [4] | [5] | [6] | [8] | [9]

C=CCc1cc(S(=O)(=O)c2ccc(O)c(CC=C)c2)ccc1O
active: [5] 27.3 µM
inactive: [1] | [3] | [4] | [6] | [7] | [8] | [9]

N#Cc1nc(Cl)c(Cl)c(Cl)c1Cl
active: [1] 4.86 µM | [3] 4.86 µM
inactive: [4] | [6] | [7] | [8] | [9]

CNCCC=C1c2ccccc2CCc2ccccc21
inactive: [2] | [4] | [6] | [7] | [8]

Nc1ccc(N)c([N+](=O)[O-])c1
inactive: [6] | [7] | [8] | [9]
active: [5] 1.09 µM

CN[C@H]1CC[C@@H](c2ccc(Cl)c(Cl)c2)c2ccc(S(N)(=O)=O)cc21
inactive: [1] | [6] | [7] | [8] | [9]
active: [5] 8.63 µM

CC(C)NCC1CCc2cc(CO)c([N+](=O)[O-])cc2N1 (stereo unspecified)
inactive: [1] | [6] | [8] | [9]

CC(O)(c1ccc(Cl)cc1)c1ccc(Cl)cc1
active: [5] 27.3 µM
inactive: [1] | [3] | [6] | [7] | [8]

CCN(CC)CC#CCOC(=O)C(O)(c1ccccc1)C1CCCCC1 (stereo unspecified)
inactive: [3] | [6] | [7] | [8] | [9]

C(=C\c1ccncc1)/c1ccccc1
inactive: [3] | [4] | [6] | [7] | [8] | [9]
active: [1] 23.7 µM | [5] 3.76 µM and 10.6 µM

CCN1\C(=C/C=C/C=C/c2sc3ccccc3[n+]2CC)Sc2ccccc21
inactive: [1] | [4] | [6] | [7] | [8]
active: [3] 23.7 µM and 26.6 µM | [5] 33.5 nM and 266 nM

NC(N)=NCCCCN=C(N)N
inactive: [1] | [3] | [4] | [5] | [6] | [7] | [8] | [9]

CC1CCCCN1CCCOC(=O)c1ccccc1 (stereo unspecified)
inactive: [1] | [3] | [4] | [6] | [7] | [9]

CCCCCCCCCCCCCCCCCCNC(=O)OC1CCN(C(=O)OC[C@H](COC(=O)N(Cc2cccc[n+]2CC)C(=O)c2ccccc2OC)OC)CC1
inactive: [1] | [6] | [8] | [9]

O=C(O)c1cc(O)c2c(c1)[C@H]([C@H]1c3cc(C(=O)O)cc(O)c3C(=O)c3c(O[C@@H]4O[C@H](CO)[C@@H](O)[C@H](O)[C@H]4O)cccc31)c1cccc(O[C@@H]3O[C@H](CO)[C@@H](O)[C@H](O)[C@H]3O)c1C2=O
inactive: [1] | [4] | [5] | [6] | [7] | [8] | [9]

CCCCC[C@H](O)/C=C/[C@@H]1[C@@H](C/C=C\CCCC(=O)O)[C@@H](O)C[C@H]1O
inactive: [1] | [3] | [4] | [5] | [6] | [7] | [8] | [9]

CCOc1ccc(NC(=S)Nc2ccc(OCC)cc2)cc1
inactive: [1] | [3] | [4] | [6] | [7] | [8] | [9]

CCCCCCCCCC[N+](C)(CCCCCCCCCC)CCC[Si](OC)(OC)OC
active: [3] 48.6 µM | [4] 54.5 µM
inactive: [6] | [7] | [8] | [9]
